Source: PubChem BioAssay (Tox21)
Results filed as inconclusive are left out. Activity calls are given as the source filed them. Unless noted, calls follow the shape of the full dose curve.

tested on: not listed separately; test: qHTS assay to identify small molecule antagonists of the estrogen receptor beta (ER-beta) signaling pathway - cell viability counter screen (AID 1259382; active = well fitted cell-killing curve with a large enough effect in the repeat runs; also: nearly all actives have a fitted effect of over 55% in size; also: potency is read from the fitted curve at half-maximal effect;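 as to activity change, negative = cytotoxicity: HEK293T cells carrying ER-beta-UAS-bla reporter stimulated with estradiol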); conditions: ER-beta-UAS-bla HEK293T viability, CellTiter-Glo luminescence, 16 h; series mostly up to 92.4 µM; activity change, negative = cytotoxicity: at the top concentration
Method in brief: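 ER-beta-UAS-bla HEK293T cells (2,000/well, 2% charcoal-stripped FBS) were pre-incubated 6 hr at 37C, then given compound plus 1nM final 17-beta-estradiol for 16 hr. Viability was read in the same wells by CellTiter-Glo luminescence after 30 min at room temperature.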
% is scaled to controls: 0 for no effect and ±100 for the full control effect.

Row | Compound | Potency | activity change, negative = cytotoxicity
1 | CCCCCCOc1cc(C)c(O)c(C)c1C | 61.9 µM (active) | –
2 | Brc1ccccc1-c1ccccc1 | – | 3.16% (inactive)
3 | O[C@@H](c1cc(C(F)(F)F)nc2c(C(F)(F)F)cccc12)[C@H]1CCCCN1 | 16.8 µM (active) | –
4 | CN1CCN(C2Cc3ccccc3Sc3ccc(Cl)cc32)CC1 (centres undefined) | 18.8 µM (active) | –
5 | CCC1(c2cnc[nH]2)Cc2ccccc2C1 | – | -12.9% [at 42.5 µM] (inactive)
6 | CN1[C@@H]2CC[C@H]1CC(OC(=O)C(CO)c1ccccc1)C2 (some centres undefined) | – | -17.5% (inactive)
7 | CCCCCCCC/C=C\CCCCCCCC(=O)N(C)CC(=O)O | 61.1 µM (active) | –
8 | Cc1c(-c2ccc(O)cc2)n(Cc2ccc(OCCN3CCCCCC3)cc2)c2ccc(O)cc12 | 26.6 µM (active) | –
9 | Nc1ccc2cc3ccc(N)cc3nc2c1 | – | -3.11% (inactive)
10 | O=C1c2c(O)ccc(O)c2C(=O)c2c(NCCNCCO)ccc(NCCNCCO)c21 | – | -0.209% [at 42.5 µM] (inactive)
11 | CCCCCCCCCCCC(=O)N(CC)CC | – | -0.572% (inactive)
12 | CCCCCCCC/C=C\CCCCCCCC(=O)NCc1ccc(O)c(OC)c1 | – | -14.9% [at 42.5 µM] (inactive)
13 | Clc1ccccc1CN1CCc2sccc2C1 | – | -13.4% [at 42.5 µM] (inactive)
14 | CCO[Si](CCCSSSSCCC[Si](OCC)(OCC)OCC)(OCC)OCC | 54.5 µM (active) | –
15 | CC(CN(C)C)CN1c2ccccc2CCc2ccccc21 (centres undefined) | 23.7 µM (active) | –
16 | CCCCCCCCCCOCC(O)CN (centres undefined) | 26.6 µM (active) | –
17 | CC(=O)Oc1ccc(C2(c3ccc(OC(C)=O)cc3)C(=O)Nc3ccccc32)cc1 | – | 2.33% [at 42.5 µM] (inactive)
18 | CCN(CC)c1ccc(N)cc1 | 49.9 µM (active) | –
19 | CCN(CC)CCNc1ccc(CO)c2sc3ccccc3c(=O)c12 | 11.9 µM (active) | –
20 | CN(C)CCCN1c2ccccc2Sc2ccc(C(F)(F)F)cc21 | 18.8 µM (active) | –
21 | CC(=O)Nc1ccc(O)cc1 | inactive | –
22 | CCCCCCCCCCCCCCNCCO | – | -14.1% [at 42.5 µM] (inactive)
23 | Cc1cccc(C)c1NC(=O)CN1CCN(CCCC(c2ccc(F)cc2)c2ccc(F)cc2)CC1 | 26.6 µM (active) | –
24 | C[C@]12CC[C@H]3C(=CCc4cc(O)ccc43)[C@@H]1CCC2=O | 30.6 µM (active) | –
25 | O=Nc1ccc(NO)cc1 | – | 1.35% (inactive)

target: Estrogen receptor (Homo sapiens) (UniProt P03372); test: qHTS assay to identify small molecule agonists of the estrogen receptor alpha (ER-alpha) signaling pathway in the presence of an antagonist (AID 1259383); conditions: VM7Luc4E2 cells, ERE-luciferase, +ICI-182,780, 22 h; series mostly up to 92.4 µM; activation: at the top concentration; also: top concentration of the series differs between compounds; nearly all actives have a fitted effect of over 15% in size
Method in brief: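 VM7Luc4E2 cells (endogenous full-length ER-alpha, 4×ERE-luciferase) were precultured 5 days in phenol red-free medium with 10% charcoal-stripped FBS, given 10.0nM ICI-182,780 (final), then treated with compounds at 15 concentrations for 22hr at 37C; luminescence read with ONE-Glo.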

Sequence of Estrogen receptor (Homo sapiens) (P03372 whole entry, looked up): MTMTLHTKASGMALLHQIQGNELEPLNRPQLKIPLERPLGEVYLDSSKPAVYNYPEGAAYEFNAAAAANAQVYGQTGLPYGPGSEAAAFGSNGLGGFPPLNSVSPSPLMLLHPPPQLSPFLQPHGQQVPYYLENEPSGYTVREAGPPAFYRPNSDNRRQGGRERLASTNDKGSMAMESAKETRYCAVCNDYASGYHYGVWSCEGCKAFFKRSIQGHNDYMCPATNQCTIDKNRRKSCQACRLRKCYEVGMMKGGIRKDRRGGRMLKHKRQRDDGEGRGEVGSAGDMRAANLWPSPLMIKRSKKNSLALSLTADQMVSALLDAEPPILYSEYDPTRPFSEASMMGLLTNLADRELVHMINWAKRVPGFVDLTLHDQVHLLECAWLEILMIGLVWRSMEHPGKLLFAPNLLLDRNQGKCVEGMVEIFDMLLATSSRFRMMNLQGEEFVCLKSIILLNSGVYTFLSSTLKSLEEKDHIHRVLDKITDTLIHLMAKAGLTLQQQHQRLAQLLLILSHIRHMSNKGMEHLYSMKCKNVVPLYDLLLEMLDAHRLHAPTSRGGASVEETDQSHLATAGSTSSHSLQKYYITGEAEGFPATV

Row | Compound | activation
26 | Oc1c(Br)cc(Br)c2cccnc12 | -0.198% [at 42.5 µM] (inactive)
27 | CCCCCCOc1cc(C)c(O)c(C)c1C | -0.296% (inactive)
28 | CN1CCN(C2Cc3ccccc3Sc3ccc(Cl)cc32)CC1 (centres undefined) | -1.26% [at 42.5 µM] (inactive)
29 | N#CSCSc1nc2ccccc2s1 | -1.07% (inactive)
30 | C[C@@]12C(=O)OC(=O)[C@]1(C)C1CCC2O1 | -8.53% [at 42.5 µM] (inactive)
31 | COc1ccc2sc(C(=O)Nc3nnn[nH]3)c(OC(C)C)c2c1 | 0.807% (inactive)
32 | CCCCCCOc1ccc(O)cc1 | 12.3% (inactive)
33 | CCO[Si](CCCSSSSCCC[Si](OCC)(OCC)OCC)(OCC)OCC | 1.41% (inactive)
34 | CC(CN(C)C)CN1c2ccccc2CCc2ccccc21 (centres undefined) | -0.664% [at 42.5 µM] (inactive)
35 | CCN(CC)CCNc1ccc(CO)c2sc3ccccc3c(=O)c12 | -0.751% [at 42.5 µM] (inactive)
36 | CCCCN(CCCC)CCC(O)c1cc2c(Cl)cc(Cl)cc2c2cc(C(F)(F)F)ccc12 (centres undefined) | 0.0932% [at 42.5 µM] (inactive)
37 | CN(C)CCCN1c2ccccc2Sc2ccc(C(F)(F)F)cc21 | 0.45% [at 42.5 µM] (inactive)
38 | CCCCCCCCCCCCCCNCCO | 2.37% [at 42.5 µM] (inactive)
39 | CC(O)C#CC(C)O (centres undefined) | 0.0548% (inactive)
40 | O=Nc1ccc(NO)cc1 | 1.55% (inactive)

tested on: not listed separately; test: qHTS assay to identify small molecule agonists or antagonists of the thyroid stimulating hormone receptor (TSHR) signaling pathway - wild type cell line counter screen (AID 1259384); conditions: HEK293 wild type, cAMP HTRF counter-screen, stronger effect = higher value; series mostly up to 92.4 µM; cAMP activity change: at the top concentration
Method in brief: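 Wild-type HEK293 cells were plated 18 h at 37 C/5% CO2, pin-dosed with compound plus Ro20-1724 medium, held 30 min at room temperature, then given cAMP-d2 and anti-cAMP-cryptate; fluorescence was read after 1 h. Fifteen concentrations, triplicate.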

Row | Compound | cAMP activity change
41 | Oc1c(Br)cc(Br)c2cccnc12 | -3.19% [at 42.5 µM] (inactive)
42 | O=C1OC(OC(=O)c2cccnc2Nc2cccc(C(F)(F)F)c2)c2ccccc21 (centres undefined) | 4.22% [at 42.5 µM] (inactive)
43 | CCCCCCOc1cc(C)c(O)c(C)c1C | -5.64% (inactive)
44 | Brc1ccccc1-c1ccccc1 | -1.19% (inactive)
45 | O[C@@H](c1cc(C(F)(F)F)nc2c(C(F)(F)F)cccc12)[C@H]1CCCCN1 | 5.1% [at 42.5 µM] (inactive)
46 | CN1CCN(C2Cc3ccccc3Sc3ccc(Cl)cc32)CC1 (centres undefined) | 7.8% [at 42.5 µM] (inactive)
47 | N#CSCSc1nc2ccccc2s1 | -2.17% (inactive)
48 | CCCCCCCC/C=C\CCCCCCCC(=O)N(C)CC(=O)O | -11.1% (inactive)
49 | CCCCCCCCCCCC(=O)N(CC)CC | 4.63% (inactive)
50 | COc1ccc2sc(C(=O)Nc3nnn[nH]3)c(OC(C)C)c2c1 | 18.1% (inactive)
51 | CCCCCCOc1ccc(O)cc1 | 4.14% (inactive)
52 | CC(C)c1cccc(C(C)C)c1N1C(=O)c2ccc(O)cc2C1=O | -0.856% (inactive)
53 | CC(CN(C)C)CN1c2ccccc2CCc2ccccc21 (centres undefined) | -2.12% [at 42.5 µM] (inactive)
54 | CCCCCCCCCCOCC(O)CN (centres undefined) | 5.07% [at 42.5 µM] (inactive)
55 | CC(=O)Oc1ccc(C2(c3ccc(OC(C)=O)cc3)C(=O)Nc3ccccc32)cc1 | -0.337% [at 42.5 µM] (inactive)
56 | CCN(CC)c1ccc(N)cc1 | -15% (inactive)
57 | CCCCN(CCCC)CCC(O)c1cc2c(Cl)cc(Cl)cc2c2cc(C(F)(F)F)ccc12 (centres undefined) | -3.28% [at 42.5 µM] (inactive)
58 | CN(C)CCCN1c2ccccc2Sc2ccc(C(F)(F)F)cc21 | -3.33% [at 42.5 µM] (inactive)
59 | CCCCCCCCCCCCCCNCCO | 0.421% [at 42.5 µM] (inactive)
60 | Cc1cccc(C)c1NC(=O)CN1CCN(CCCC(c2ccc(F)cc2)c2ccc(F)cc2)CC1 | -2.28% [at 42.5 µM] (inactive)
61 | CC(O)C#CC(C)O (centres undefined) | -4.51% (inactive)
62 | C[C@]12CC[C@H]3C(=CCc4cc(O)ccc43)[C@@H]1CCC2=O | -1.92% (inactive)

target: Thyrotropin receptor (Homo sapiens) (UniProt P16473); test: qHTS assay to identify small molecule antagonists of the thyroid stimulating hormone receptor (TSHR) signaling pathway (AID 1259385); conditions: TSHR-HEK293 cAMP HTRF, TSH-stimulated antagonist mode; series mostly up to 92.4 µM; activity change, negative = inhibition: at the top concentration; also: nearly all actives have a fitted effect of over 20% in size; also: potency is read from the fitted curve at half-maximal effect
Method in brief: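 TSHR-HEK293 cells were plated and held 18 h at 37C/5% CO2, then given compound plus Ro20-1724 and stimulated with TSH at 1.5 ng/mL final. After 30 min at room temperature, cAMP was detected with cAMP-d2/anti-cAMP-cryptate (1 h) by fluorescence.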

Sequence of Thyrotropin receptor (Homo sapiens) (P16473 whole entry, looked up): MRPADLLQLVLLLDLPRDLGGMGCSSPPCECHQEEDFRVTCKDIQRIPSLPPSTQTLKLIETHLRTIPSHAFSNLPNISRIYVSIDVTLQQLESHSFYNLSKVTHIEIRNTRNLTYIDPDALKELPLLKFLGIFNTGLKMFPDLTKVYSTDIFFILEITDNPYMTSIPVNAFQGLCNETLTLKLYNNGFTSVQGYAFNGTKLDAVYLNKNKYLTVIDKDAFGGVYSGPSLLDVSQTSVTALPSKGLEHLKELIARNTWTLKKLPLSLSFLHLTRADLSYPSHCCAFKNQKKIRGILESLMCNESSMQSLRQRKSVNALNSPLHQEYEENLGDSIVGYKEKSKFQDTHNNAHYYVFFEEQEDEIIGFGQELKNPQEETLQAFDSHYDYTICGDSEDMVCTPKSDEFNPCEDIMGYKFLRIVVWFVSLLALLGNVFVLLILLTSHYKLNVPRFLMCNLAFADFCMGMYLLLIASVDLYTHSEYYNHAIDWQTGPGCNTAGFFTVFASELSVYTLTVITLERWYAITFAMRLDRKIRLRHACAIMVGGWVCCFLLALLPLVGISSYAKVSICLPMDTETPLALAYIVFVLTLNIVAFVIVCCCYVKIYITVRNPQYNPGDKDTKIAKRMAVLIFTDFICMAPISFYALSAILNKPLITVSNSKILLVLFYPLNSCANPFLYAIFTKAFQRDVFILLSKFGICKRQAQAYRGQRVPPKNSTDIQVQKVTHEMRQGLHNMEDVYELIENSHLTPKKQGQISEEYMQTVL

Row | Compound | activity change, negative = inhibition | Potency
63 | Oc1c(Br)cc(Br)c2cccnc12 | -0.705% [at 42.5 µM] (inactive) | –
64 | O=C1OC(OC(=O)c2cccnc2Nc2cccc(C(F)(F)F)c2)c2ccccc21 (centres undefined) | -0.831% [at 42.5 µM] (inactive) | –
65 | CCCCCCOc1cc(C)c(O)c(C)c1C | – | 55.1 µM (active)
66 | CCCCCCCC/C=C\CCCCCCCC(=O)N(C)CC(=O)O | -9.24% (inactive) | –
67 | COc1ccc2sc(C(=O)Nc3nnn[nH]3)c(OC(C)C)c2c1 | -6.71% (inactive) | –
68 | CCCCCCOc1ccc(O)cc1 | 9.02% (inactive) | –
69 | CC(C)c1cccc(C(C)C)c1N1C(=O)c2ccc(O)cc2C1=O | -2.52% (inactive) | –
70 | CC(CN(C)C)CN1c2ccccc2CCc2ccccc21 (centres undefined) | – | 29.8 µM (active)
71 | CCCCCCCCCCOCC(O)CN (centres undefined) | -4.52% [at 42.5 µM] (inactive) | –
72 | CCCCN(CCCC)CCC(O)c1cc2c(Cl)cc(Cl)cc2c2cc(C(F)(F)F)ccc12 (centres undefined) | 0.734% [at 42.5 µM] (inactive) | –
73 | CN(C)CCCN1c2ccccc2Sc2ccc(C(F)(F)F)cc21 | – | 29.8 µM (active)
74 | CCCCCCCCCCCCCCNCCO | – | 23.7 µM (active)
